High-throughput results (PubChem)
In the library only some 12% were active in any assay of this set; here they are far more common.
ALDH1A1 inh = blocks purified human ALDH1A1 activity | P00352 | Purified ALDH1A1, NADH fluorescence, propionaldehyde substrate | Potency, µM (doses to about 75.3 µM), inactives show at the top dose activity, negative = inhibition, most hits filed as inhibitors | 220,000 tested, 7.3% active; active means well fitted inhibition curve with a large enough effect, not every such curve was filed as active; inconclusive means small, poorly fitted or top-dose-only effect, or another doubt; inactive means no such curve, though single readings can be large or run the other way;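 further: plate controls were no enzyme wells and a reference inhibitor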
RORgamma inh = blocks mouse ROR gamma transcriptional activity | P51450 | Drosophila S2 Gal4-RORgamma UAS-luciferase reporter, 20 h | Potency, µM (highest dose often 53.6 µM), for the others: at the highest dose activity change, negative = inhibition, actives largely listed as inhibitors | 310,000 tested, 5.4% active; further: nearly all actives have a fitted effect of over 60% in size
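Drosophila S2 cells stably expressing Gal4-DBD/mouse RORγ fusion under metallothionein promoter plus UAS-luciferase; compound 1 h, then 700 uM CuSO4 induction for 20 h at ambient temperature; inhibition read as reduced luminescence.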
PLK1 PBD inh = inhibitors of human PLK1 polo-box domain binding; AID 720504; Plk1 PBD binding of FITC phosphopeptide, fluorescence polarization; Potency, µM, for inactives: max response, negative = inhibition, most hits filed as inhibitors; 360,000 tested, 2.8% active; further: series mostly up to about 57 µM; nearly all actives have a fitted effect of over 65% in size
Target sequence (P53350 whole entry, looked up, the tested form may be a part): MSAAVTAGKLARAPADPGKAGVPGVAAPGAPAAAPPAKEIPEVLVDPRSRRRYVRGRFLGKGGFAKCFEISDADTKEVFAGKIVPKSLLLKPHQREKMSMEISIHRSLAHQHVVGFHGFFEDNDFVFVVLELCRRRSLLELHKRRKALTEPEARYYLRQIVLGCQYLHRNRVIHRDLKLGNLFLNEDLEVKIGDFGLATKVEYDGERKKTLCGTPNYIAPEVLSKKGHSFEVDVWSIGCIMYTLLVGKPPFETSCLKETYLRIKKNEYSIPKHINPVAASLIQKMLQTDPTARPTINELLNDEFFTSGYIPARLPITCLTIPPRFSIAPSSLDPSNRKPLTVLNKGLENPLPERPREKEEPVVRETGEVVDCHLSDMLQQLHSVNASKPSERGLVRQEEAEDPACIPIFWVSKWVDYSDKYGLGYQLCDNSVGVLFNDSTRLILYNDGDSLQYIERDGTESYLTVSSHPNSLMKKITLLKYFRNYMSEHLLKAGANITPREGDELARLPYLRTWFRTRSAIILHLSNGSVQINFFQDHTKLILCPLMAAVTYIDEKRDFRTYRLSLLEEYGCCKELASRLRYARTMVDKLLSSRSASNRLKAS
Gal4-VP16 FLuc = counter-screen for ROR gamma inhibitors: Gal4-VP16 reporter | Drosophila S2 Gal4-VP16 UAS-luciferase, luminescence, 20 h | Potency, µM (series often up to 53.6 µM), for inactives: at the top dose activity, negative = inhibition, most hits filed as inhibitors | 310,000 tested, 3.5% active | AID 2546;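 further: Gal4-VP16 expression switched on by copper sulfate through the metallothionein promoter; nearly all actives have a fitted effect of over 50% in size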
Sfp inh = Sfp phosphopantetheinyl transferase inhibition; Potency, µM, for the others: largest response in the series, negative = inhibition, most hits filed as inhibitors; AID 1490; 310,000 tested, 3.5% active; Biochemical Sfp PPTase activity, qHTS;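 further: the enzyme is Sfp with the accession as filed and its product quenches rhodamine fluorescence; 0% = enzyme reaction without inhibitor and -100% = no enzyme wells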
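Step 1, compound plus 15 nM Sfp-PPTase, 15 min, room temperature. Step 2, add rhodamine-CoA (5 uM) and BHQ-2-YbbR (12.5 uM). Step 3, read 525/598 nm fluorescence at 0 and 30 min.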
The depositor's hits bear a star; ? = inconclusive; nt = no result shown; ! = not active in a repeat; [ ] = remark or other dose. Unless noted, the call rests on the fitted dose curve; in most records, active means well fitted curve in the direction sought with a large enough effect; inconclusive means small, poorly fitted or top-dose-only effect, or another doubt; inactive means no such curve, though single readings can be large; an effect the other way counts as inactive or inconclusive. Unless noted, on the % scale 0 is the no-effect control and ±100 the full control effect; potency means the concentration at half of the fitted maximal effect.

SMILES	ALDH1A1 inh	RORgamma inh	PLK1 PBD inh	Gal4-VP16 FLuc	Sfp inh
COCC(=O)N1CCc2nc(COc3ccccc3)c3c(c2C1)CO[C@@H](C)C3	-1.4%[13.5 µM]	nt	nt	nt	-11.7%
COc1ccc(C)cc1-n1nnnc1SCC(=O)NC1CCCC1	nt	nt	-1.2%	nt	nt
NS(=O)(=O)c1ccc(CNC(=O)/C=C/c2ccco2)cc1	nt	7.1%	?	0.9%	20µM*
CN(C)C(=O)c1ccc(-c2ccc3ncnc(N4CCOCC4)c3c2)cc1	-12.8%	7.5%	nt	3.5%	6.4%
COc1ccc(-c2cc(C(F)(F)F)c(C#N)c(SCC(=O)Nc3ccc(C)cc3)n2)cc1	-0.4%	-7.4%	-3.1%	-5.8%	-9.4%
CC(=O)Nc1ccc(S(=O)(=O)N2CCCc3ccccc32)cc1	-7.4%	-18.7%	-0.7%	0.4%	11.3%
N#C/C(=C\c1cccc([N+](=O)[O-])c1)c1nnc2n1CCCCC2	20µM*	?	-12.3%	-12.2%	9.6%
CCCc1nc2ccc(Cl)cn2c1Cc1ccsc1	nt	nt	-7.7%	nt	nt
Cc1ccc(S(=O)(=O)/N=C(\Nc2cccc(C)c2)Nc2nc(C)cc(C)n2)cc1	0.398µM*	-3.9%	-10.1%	-17.8%	12.4%
Cc1ccc(C(=O)CSc2nsc(C)c2C#N)cc1	?	-0.6%	15µM*	?	20µM*
O=c1cc(CSc2nnnn2-c2ccccc2)nc2sccn12	12.6µM*	16.7%	-15.7%	-9.4%	8.7%
O=C1N=C(N2C=CC(=C3C=CNC=C3)C=C2)/C(=C/N=NC(=O)c2ccccc2)S1	nt	-2.2%	-7.9%	1.9%	-0.7%
CC(=O)/C(N=Nc1cc(C)ccc1O)=C(\C)O	2µM*	3.16µM*	7.5%	-3.5%	-2.2%
Cc1nc2c(C(=O)NCCC(C)C)c[nH]n2c(=O)c1Cl	?	33.3%	?	-5.8%	10.7%
O=C(NC1CC1)c1[nH]c(C(F)(F)F)nc1-c1ccccc1	nt	nt	-8.1%	nt	nt
O=C(COC(=O)c1ccc([N+](=O)[O-])s1)NCc1ccccc1	?	11.2µM*	1.1%	-23.8%	12.5%
CC(=O)c1cn(CCOc2cc(C)ccc2C)c2ccccc12	nt	?	2.5%	3.98µM*	11.0%
O=C(c1ccc(CNS(=O)(=O)c2ccc(F)cc2)cc1)N1CCCCCC1	nt	nt	1.7%	nt	nt
O=C(/C=C/c1ccco1)Nc1nc(-c2ccc(F)c(F)c2)cs1	?	31.4%	-4.3%	-12.5%	22.4µM*
O=C1S/C(=C\C=C\c2ccco2)C(=O)N1c1ccccc1	20µM*	?	-24.6%	?	?
CC1(C)CCC[C@@](C)([C@H]2CC[C@]3(C)[C@@H]2[C@H](O)CC2[C@@]4(C)CC[C@H](O)C(C)(C)[C@@H]4[C@@H](O)C[C@]23C)O1 (stereo not given in full)	nt	?	nt	5.2%	5.0%
CC(Oc1ccccc1)C(=O)N1CCC2(CC1)Oc1ccc(F)cc1C(=O)C21CC(c2ccccc2)=NO1 (stereo not given)	nt	nt	21.2µM*	nt	nt
COc1cccc(CNc2ccccc2O)c1OCc1ccccc1F	14.1µM*	?	-13.1%	16.1%	50.1µM*
COc1ccccc1OCc1nc2ccccc2n1C	nt	-29.5%	-2.7%	?	8.9%
O=C(NCCc1cscn1)C1CCC(=O)N(Cc2ccc(Cl)cc2)C1 (stereo not given)	nt	20µM*	-9.4%	?	-9.8%
SMILES	ALDH1A1 inh	RORgamma inh	PLK1 PBD inh	Gal4-VP16 FLuc	Sfp inh
Cc1ccc(NC(=O)c2ccccc2)cc1	8.0%	13.5%	-5.2%	?	20.6%
COCCNC(=O)C1(C)CCCN(C(=O)c2ccc(F)c(Cl)c2)C1 (stereo not given)	nt	nt	1.4%	nt	nt
O=C(O)c1cc(O)c2c(c1)[C@@H]([C@H]1c3cc(C(=O)O)cc(O)c3C(=O)c3c(O[C@@H]4O[C@H](CO)[C@@H](O)[C@H](O)[C@H]4O)cccc31)c1cccc(O[C@@H]3O[C@H](CO)[C@@H](O)[C@H](O)[C@H]3O)c1C2=O	nt	nt	2.67µM*	nt	nt
COc1cccc2c1C(=O)c1c(O)c3c(c(O)c1C2=O)C[C@@](O)(C(C)=O)C[C@@H]3O[C@H]1C[C@H](N)[C@H](O)[C@H](C)O1	?	2.51µM*	?	6.31µM*!	50.1µM*!
COc1ccc(C(NC(=O)CN2CCCCCC2)c2ccc(OC)cc2)cc1	nt	-0.9%	-7.7%	-18.7%	8.4%
Nc1nonc1-n1nnc(C(=O)N/N=C/c2ccc(OCc3ccccc3)cc2)c1COc1ccc(F)cc1	nt	-6.7%	1.2%	1.1%	14.8%
CCCCN(C(=O)NC(=O)C1=C(N2CCOCC2)/C(=C/c2ccccc2)CC1)S(C)(=O)=O	?	29.2%	33.6µM*!	13.9%	-2.9%
